# In the supplement of paper PMC7156485:
# ± gives the standard deviation of the averaged measurements.
# What was measured:
# Conditions in all cases: concentration: 10 µM; 24 h
# [1] = test system: HCC1569; test: cell number relative to DMSO (% of DMSO); higher = more cells (less growth inhibition / toxicity)
# How it was run: (§1)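 Six fields per well were imaged at ×10 after the cells were fixed in 3.7% formaldehyde and stained with a rabbit anti-H1.0 antibody, an AlexaFluor 647 secondary and DAPI. The HCC1569 and TDF cells had been plated at 800 per well in 384-well plates (RPMI, 10% FBS) and treated in triplicate with compounds at 10 µM for 24 h at 37 °C. The values are the median of replicates of H1.0 nuclear intensity or cell number, as percent of the plate control. Smoothing for positional effects was applied to HCC1569 data.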
# [2] = test system: TDF; test: as above
# How it was run: as §1
# [3] = test system: TDF; test: H1.0 immunofluorescence intensity relative to DMSO (% of DMSO); higher = stronger H1.0 induction, active = 120 or more
# How it was run: as §1
# [4] = test system: HCC1569; test: H1.0 immunofluorescence intensity relative to DMSO (% of DMSO); higher = stronger H1.0 induction, active = 140 or more
# How it was run: as §1
# 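For H1.0 immunofluorescence intensity relative to DMSO in this document: TDF is a line of transformed human dermal fibroblasts of mesenchymal origin.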
# 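For cell number relative to DMSO in this document: TDF denotes transformed human dermal fibroblasts of mesenchymal origin.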
SMILES,cell number [1],cell number [2],H1.0 immunofluorescence intensity [3],H1.0 immunofluorescence intensity [4]
CC1(C)NC(=O)N(c2ccc([N+](=O)[O-])c(C(F)(F)F)c2)C1=O [Nilutamide],101,91,98.9 (inactive),100 (inactive)
CN1CCN(c2c(F)cc3c(=O)c(C(=O)O)cn4c3c2SCC4)CC1 [Rufloxacin],107,94.7,100 (inactive),95.2 (inactive)
CCCCCCCCC=CCCCCCCCC(=O)NCCc1ccc(O)c(O)c1 [Oleoyl dopamine],98.1,88.4,103 (inactive),118 (inactive)
"CCCCCCCCCCCC=CCC=CCCCC(=O)O [Eicosa-5,8-dienoic acid (20:2 n-12)]",101,99.6,96.8 (inactive),105 (inactive)
CC1=C(CC(=O)O)c2cc(F)ccc2C1=Cc1ccc(S(C)=O)cc1 (stereo unspecified) [Sulindac],103 ± 2,111 ± 6.2,95 (inactive),100 (inactive)
N#Cc1cc2nc([O-])c([O-])nc2cc1[N+](=O)[O-].[Na+].[Na+] [CNQX disodium],99.5,101,94.1 (inactive),101 (inactive)
CCOC(=O)C(CCc1ccccc1)NC(C)C(=O)N1Cc2ccccc2CC1C(=O)O (stereo unspecified) [Quinapril],102,101,101 (inactive),101 (inactive)
CCCCCCCCCCCCCCCCn1cc[n+](Cc2ccccc2)c1C.[I-],99.1,103,103 (inactive),106 (inactive)
c1ccc(-c2n[nH]c3c2oc2ccccc23)cc1,101,103,94.2 (inactive),126 (inactive)
O=C(CCCN1CC=C(n2c(=O)[nH]c3ccccc32)CC1)c1ccc(F)cc1 [Droperidol],107,98.1,91.1 (inactive),89.2 (inactive)
COc1ccc(-c2coc3cc(O)ccc3c2=O)cc1 [Formononetin],104,103,87.5 (inactive),80.9 (inactive)
Cc1cc(C(C)(C)C)c(O)c(C)c1CC1=NCCN1.Cl [Oxymetazoline hydrochloride],104,107,93.9 (inactive),94.9 (inactive)
CN1CC(O)C(O)C(O)C1CO (stereo unspecified) [N-Methyl-1-deoxynojirimycin],53,57,109 (inactive),185 (active)
CC(=O)C1CCC2C3CC=C4CC(O)CCC4(C)C3CCC12C (stereo unspecified) [Pregnenolone],102,102,95.7 (inactive),112 (inactive)
COC1CC2CCC(C)C(O)(O2)C(=O)C(=O)N2CCCCC2C(=O)OC(C(C)CC2CCC(O)C(OC)C2)CC(=O)C(C)C=C(C)C(O)C(OC)C(=O)C(C)CC(C)C=CC=CC=C1C (stereo unspecified) [Rapamycin],96.2 ± 5.5,92.4 ± 8.9,86.7 (inactive),108 (inactive)
Cl.O=C1NCC2(CCN(CCc3ccccc3)CC2)O1 [Fenspiride hydrochloride],98.2,105,93.2 (inactive),91 (inactive)
CC(C)NCC(O)COc1ccc(CC(N)=O)cc1 (stereo not drawn) [R(+)-Atenolol],98.9,109,90.9 (inactive),95.4 (inactive)
OCCN1CCN(CCCN2c3ccccc3Sc3ccc(Cl)cc32)CC1 [Perphenazine],88,90.8,116 (inactive),140 (inactive)
O=[N+]([O-])c1ccc(Nc2nc(N3CCOCC3)nc(N3CCOCC3)n2)cc1,96.5,99,95.8 (inactive),102 (inactive)
CC(C)CNCc1ccc(-c2ccccc2S(=O)(=O)N2CCCC2)cc1.Cl,96,99.2,88.9 (inactive),100 (inactive)
NS(=O)(=O)c1cc2c(cc1Cl)NC=NS2(=O)=O [Chlorothiazide],105,105,95.5 (inactive),94 (inactive)
"CCCCCC=CCC(O)C=CC=CC=CC(O)CCCC(=O)O [5(S),12(R)-DIHETE all trans]",99.8,97,99.7 (inactive),101 (inactive)
CCN(CC)C(=O)c1ccc(O)c(OC)c1 [Vanillic acid diethylamide],101,103,94.3 (inactive),99.6 (inactive)
Cc1ccc(NC(=O)c2ccc(CN3CCN(C)CC3)cc2)cc1Nc1nc(-c2cccnc2)cs1 [Masatinib(AB1010)],82.7,79.9,109 (inactive),141 (active)
